From PubChem BioAssay (EPA / NIEHS)
Results filed as inconclusive are left out. More than one record can exist for a structure, and the calls need not agree. Active and inactive are the calls of the source. Rule for the calls, unless noted: active = hit-call score of the fitted dose curve at least 0.9, where 1 is the maximum; inactive = score below 0.9.

Key:
[1] = target: Nuclear receptor subfamily 4 group A member 2 (Homo sapiens) (UniProt P43354); experiment: ATG_NURR1_TRANS: Attagene TRANS-FACTORIAL HepG2 Assay for human Nuclear Receptor Related Protein 1 (NURR1) (AID 2282985; active = hit-call score of the fitted dose curve at least 0.9, where 1 is the maximum); conditions: HepG2 Attagene TRANS reporter, mRNA readout
Sequence of Nuclear receptor subfamily 4 group A member 2 (Homo sapiens) (P43354 whole entry, looked up, the tested form may be a part): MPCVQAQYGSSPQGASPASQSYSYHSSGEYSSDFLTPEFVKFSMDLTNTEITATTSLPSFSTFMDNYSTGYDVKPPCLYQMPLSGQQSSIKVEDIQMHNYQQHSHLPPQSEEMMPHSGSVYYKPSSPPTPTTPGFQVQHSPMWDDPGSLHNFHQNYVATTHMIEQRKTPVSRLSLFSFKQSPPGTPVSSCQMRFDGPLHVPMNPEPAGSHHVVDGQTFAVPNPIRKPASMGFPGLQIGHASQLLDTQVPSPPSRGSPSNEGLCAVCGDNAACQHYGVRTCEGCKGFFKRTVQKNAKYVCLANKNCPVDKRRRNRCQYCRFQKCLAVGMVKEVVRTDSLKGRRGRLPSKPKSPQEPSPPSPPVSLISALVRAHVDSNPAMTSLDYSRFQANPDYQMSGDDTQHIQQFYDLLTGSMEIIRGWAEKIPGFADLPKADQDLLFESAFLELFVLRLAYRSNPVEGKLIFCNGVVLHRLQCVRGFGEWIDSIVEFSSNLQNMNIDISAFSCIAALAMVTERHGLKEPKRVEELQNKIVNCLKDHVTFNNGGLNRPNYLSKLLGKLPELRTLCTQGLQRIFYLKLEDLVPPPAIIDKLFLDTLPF
Outline: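 HepG2 cells transiently transfected with GAL4-UAS reporter units and chimeric NR-Gal4 constructs; chemical exposure 24 h. Reporter mRNA quantified by RT-PCR, fluorescent labelling and capillary electrophoresis; gain of signal fitted relative to DMSO baseline.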

[2] = target: Transcriptional activator Myb (Homo sapiens) (UniProt P10242); experiment: ATG_Myb_CIS: Attagene CIS-FACTORIAL HepG2 Assay for human Myeloblastosis (Myb) Proto-Oncogene Transcription Factor (AID 2282986); conditions: HepG2 Attagene CIS-FACTORIAL Myb reporter transcription; actives raise or lower the signal
Sequence of Transcriptional activator Myb (Homo sapiens) (P10242 whole entry, looked up): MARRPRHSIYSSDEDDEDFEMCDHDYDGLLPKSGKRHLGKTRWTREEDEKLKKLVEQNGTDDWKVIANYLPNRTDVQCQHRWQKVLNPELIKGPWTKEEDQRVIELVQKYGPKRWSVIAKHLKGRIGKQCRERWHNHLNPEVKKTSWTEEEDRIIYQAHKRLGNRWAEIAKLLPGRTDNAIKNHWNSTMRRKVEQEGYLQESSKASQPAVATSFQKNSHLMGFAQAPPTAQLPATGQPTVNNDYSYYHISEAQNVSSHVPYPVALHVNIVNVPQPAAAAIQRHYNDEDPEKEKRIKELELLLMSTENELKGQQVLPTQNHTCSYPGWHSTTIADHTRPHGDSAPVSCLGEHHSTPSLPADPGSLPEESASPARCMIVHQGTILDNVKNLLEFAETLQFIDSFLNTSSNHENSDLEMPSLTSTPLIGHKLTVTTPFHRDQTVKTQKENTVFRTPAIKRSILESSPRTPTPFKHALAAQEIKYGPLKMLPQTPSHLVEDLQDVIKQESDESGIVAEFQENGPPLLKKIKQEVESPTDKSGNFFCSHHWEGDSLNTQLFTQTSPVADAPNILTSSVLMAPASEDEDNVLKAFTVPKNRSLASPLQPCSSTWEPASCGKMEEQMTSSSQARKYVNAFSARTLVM
Outline: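 Multiplexed cis-reporter system in HepG2: transient transfection, 24 h treatment, mRNA readout by RT-PCR and capillary electrophoresis. Both increases and decreases are scored versus DMSO negative control.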

[3] = target: Nuclear respiratory factor 1 (Homo sapiens) (UniProt Q16656); experiment: ATG_NRF1_CIS: Attagene CIS-FACTORIAL HepG2 Assay for human Nuclear Respiratory Factor 1 (NRF1) Orphan Gene (AID 2282987); conditions: HepG2 NRF1 cis-element reporter, Attagene multiplex; actives raise or lower the signal
Sequence of Nuclear respiratory factor 1 (Homo sapiens) (Q16656 whole entry, looked up): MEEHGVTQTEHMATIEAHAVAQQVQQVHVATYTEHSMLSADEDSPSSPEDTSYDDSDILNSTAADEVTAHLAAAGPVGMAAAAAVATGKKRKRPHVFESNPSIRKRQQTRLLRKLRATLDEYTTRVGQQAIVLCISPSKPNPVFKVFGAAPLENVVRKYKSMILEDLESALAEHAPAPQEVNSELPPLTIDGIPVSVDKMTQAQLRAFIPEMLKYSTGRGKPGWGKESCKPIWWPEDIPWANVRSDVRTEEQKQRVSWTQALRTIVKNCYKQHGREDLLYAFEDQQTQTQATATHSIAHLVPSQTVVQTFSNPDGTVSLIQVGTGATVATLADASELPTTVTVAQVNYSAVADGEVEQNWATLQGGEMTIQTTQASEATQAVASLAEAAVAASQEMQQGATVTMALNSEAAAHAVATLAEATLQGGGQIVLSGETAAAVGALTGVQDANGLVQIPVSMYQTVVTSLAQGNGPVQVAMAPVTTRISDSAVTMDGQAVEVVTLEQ
Outline: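 Endogenous factor activity was captured via cis-element-driven reporter transcripts in HepG2 cells. Following 24 h chemical treatment, transcripts were quantified by RT-PCR and capillary electrophoresis.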

[4] = ATG_NFI_CIS: Attagene CIS-FACTORIAL HepG2 Assay for human Nuclear Factor I (NFI) (AID 2282989); conditions: HepG2 cis-regulatory reporter, NFI response element transcription; actives raise or lower the signal
Outline: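 Reporter transcription driven by endogenous transcription factors in HepG2 cells; 24 h treatment. Quantitation by labelled RT-PCR fragments on capillary electrophoresis, gain- or loss-of-signal relative to DMSO.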

[5] = target: Myc proto-oncogene protein (Homo sapiens) (UniProt P01106); experiment: ATG_Myc_CIS: Attagene CIS-FACTORIAL HepG2 Assay for human Myelocytomatosis (Myc) Proto-Oncogene Transcription Factor (AID 2282990); conditions: HepG2, Attagene cis-reporter transcription factor activity; actives raise or lower the signal
Sequence of Myc proto-oncogene protein (Homo sapiens) (P01106 whole entry, looked up): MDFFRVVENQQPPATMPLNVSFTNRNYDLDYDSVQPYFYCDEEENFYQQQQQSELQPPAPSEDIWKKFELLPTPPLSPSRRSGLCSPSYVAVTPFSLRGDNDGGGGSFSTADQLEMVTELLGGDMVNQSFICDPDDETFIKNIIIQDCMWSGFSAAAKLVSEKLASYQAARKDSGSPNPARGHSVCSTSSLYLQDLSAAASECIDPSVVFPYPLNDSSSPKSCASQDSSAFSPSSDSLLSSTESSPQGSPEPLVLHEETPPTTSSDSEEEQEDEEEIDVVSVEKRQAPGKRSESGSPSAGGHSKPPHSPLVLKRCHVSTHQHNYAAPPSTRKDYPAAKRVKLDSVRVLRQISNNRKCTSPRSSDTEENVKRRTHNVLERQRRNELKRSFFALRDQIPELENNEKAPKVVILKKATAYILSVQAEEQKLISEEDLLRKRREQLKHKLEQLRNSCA
Outline: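 HepG2 cells transiently transfected with multiple cis-promoter-driven reporter transcription units, so endogenous TF activity is read. After 24 h compound exposure, reporter mRNA was quantified by RT-PCR, 6-FAM labelling, HpaI digestion and capillary electrophoresis; bidirectional fit versus DMSO.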

[6] = ATG_NRF2_ARE_CIS: Attagene CIS-FACTORIAL HepG2 Assay for human Nuclear Factor Erythroid 2 Related Factor 2 (NFR2) response to Antioxidant Response Elements (ARE) (AID 2282992); conditions: HepG2 Attagene ARE/NRF2 reporter, transcription factor activity; actives raise or lower the signal;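 for AC50: reporter mRNA level measured by RT-PCR and capillary electrophoresis fluorescence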
Outline: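 Transient MRTU transfection of HepG2; 24 h compound exposure; TriZol RNA, RT with oligo(dT), PCR, 6-FAM primer extension, HpaI cut, CE. Bidirectional fit vs DMSO.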

[7] = ATG_Oct_MLP_CIS: Attagene CIS-FACTORIAL HepG2 Assay for human Octamer-Binding Transcription Factor (Oct) (AID 2282993); conditions: HepG2 Attagene cis-factorial Oct reporter, mRNA; actives raise or lower the signal
Outline: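 Transfected HepG2 cells, 24 h treatment. Reporter mRNA quantified by RT-PCR–capillary electrophoresis; bidirectional fitting against DMSO.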

[8] = BSK_3C_TissueFactor: BioMAP Diversity Plus: 3C Assay for Tissue Factor Biomarker Activity (AID 2282997); conditions: BioMAP 3C HUVEC, tissue factor biomarker readout; actives raise or lower the signal
Outline: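 Dosing of human umbilical vein endothelial cells preceded a 24 h incubation. Tissue Factor was then read by ELISA, with increases and decreases both scored relative to DMSO controls.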

[9] = BSK_3C_uPAR: BioMAP Diversity Plus: 3C Assay for Urokinase-type plasminogen activator receptor (uPAR) Biomarker Activity (AID 2282998); conditions: BioMAP 3C HUVEC, uPAR biomarker ELISA; actives raise or lower the signal
Outline: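 Readout: ELISA for surface uPAR. System: human umbilical vein endothelial primary cells, 24 h after chemical exposure. Analysis: bidirectional fit, DMSO baseline.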

[10] = BSK_3C_VCAM1: BioMAP Diversity Plus: 3C Assay for Vascular cell adhesion molecule 1 (VCAM1) Biomarker Activity (AID 2282999); conditions: BioMAP 3C HUVEC, VCAM1 ELISA, cytokine-stimulated; actives raise or lower the signal
Outline: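 Human umbilical vein endothelial cells were dosed with compound for 24 h, after which cell-surface VCAM-1 was quantified by ELISA. Bidirectional curve fitting used DMSO as negative control and activity baseline.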

[11] = target: Oxysterols receptor LXR-beta (Homo sapiens) (UniProt P55055); experiment: ATG_LXRb_TRANS: Attagene TRANS-FACTORIAL HepG2 Assay for human Liver X Receptor beta (LXRb) (AID 2282981; active = hit-call score of the fitted dose curve at least 0.9, where 1 is the maximum); conditions: HepG2 Attagene TRANS GAL4-LXRb reporter, mRNA
Sequence of Oxysterols receptor LXR-beta (Homo sapiens) (P55055 whole entry, looked up, the tested form may be a part): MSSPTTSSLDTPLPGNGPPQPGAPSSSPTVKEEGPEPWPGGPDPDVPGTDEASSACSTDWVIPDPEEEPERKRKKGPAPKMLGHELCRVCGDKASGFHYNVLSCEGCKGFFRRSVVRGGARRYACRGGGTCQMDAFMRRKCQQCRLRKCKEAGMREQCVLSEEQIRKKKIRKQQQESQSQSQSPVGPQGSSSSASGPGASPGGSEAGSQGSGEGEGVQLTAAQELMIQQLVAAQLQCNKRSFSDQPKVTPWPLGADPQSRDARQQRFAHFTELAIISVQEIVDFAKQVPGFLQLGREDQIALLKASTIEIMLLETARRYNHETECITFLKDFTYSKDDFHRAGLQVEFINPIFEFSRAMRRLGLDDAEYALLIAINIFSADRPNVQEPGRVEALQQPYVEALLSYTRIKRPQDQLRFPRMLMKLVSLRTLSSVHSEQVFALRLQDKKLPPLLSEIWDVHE
Outline: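 HepG2 cells transiently transfected with multiple reporter transcription units carrying chimeric NR-Gal4 proteins acting on GAL4-UAS reporters; compound exposure 24 h. Reporter mRNA quantified by RT-PCR, 6-FAM labelling, HpaI digestion and capillary electrophoresis; gain of signal versus DMSO.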

[12] = target: Hepatocyte nuclear factor 4-alpha (Homo sapiens) (UniProt P41235); experiment: ATG_HNF4a_TRANS: Attagene TRANS-FACTORIAL HepG2 Assay for human Hepatocyte Nuclear Factor 4 alpha (HNF4a) (AID 2282982; active = hit-call score of the fitted dose curve at least 0.9, where 1 is the maximum); conditions: HepG2 HNF4a transactivation reporter, mRNA readout
Sequence of Hepatocyte nuclear factor 4-alpha (Homo sapiens) (P41235 whole entry, looked up, the tested form may be a part): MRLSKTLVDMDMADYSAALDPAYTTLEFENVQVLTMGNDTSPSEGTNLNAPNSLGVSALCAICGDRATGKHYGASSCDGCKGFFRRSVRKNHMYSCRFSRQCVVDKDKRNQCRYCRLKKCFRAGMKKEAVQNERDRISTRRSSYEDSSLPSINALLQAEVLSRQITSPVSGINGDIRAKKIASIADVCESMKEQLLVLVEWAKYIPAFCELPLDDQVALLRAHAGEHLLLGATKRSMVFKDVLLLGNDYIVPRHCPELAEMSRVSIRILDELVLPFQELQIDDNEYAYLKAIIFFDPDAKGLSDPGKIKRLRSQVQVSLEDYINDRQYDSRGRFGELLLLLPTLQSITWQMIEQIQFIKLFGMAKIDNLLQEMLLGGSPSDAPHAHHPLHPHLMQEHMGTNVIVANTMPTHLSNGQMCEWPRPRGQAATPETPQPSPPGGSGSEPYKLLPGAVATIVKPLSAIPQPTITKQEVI
Outline: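 HepG2 cells transiently transfected with multiplexed GAL4-UAS reporter units responsive to chimeric NR-GAL4 proteins; compound exposure 24 h. Reporter mRNA quantified by RT-PCR, 6-FAM labelling, HpaI digestion and capillary electrophoresis; gain of signal versus DMSO baseline.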

[13] = ATG_M_32_TRANS: Attagene TRANS-FACTORIAL HepG2 Assay for M32 Transcription Factor (Internal Marker) (AID 2282984; active = hit-call score of the fitted dose curve at least 0.9, where 1 is the maximum;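 note: transcript level of a background control reporter unit measured by RT-PCR and capillary electrophoresis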); conditions: HepG2 Attagene TRANS M32 internal marker reporter
Outline: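 HepG2 cells transiently transfected with multiple GAL4-UAS reporter transcription units, dosed for 24 hours; reporter mRNA quantified by RT-PCR, 6-FAM primer extension, HpaI digestion and capillary electrophoresis. Gain-of-signal fitted versus DMSO baseline; internal background-control marker.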

[14] = ATG_NF_kB_CIS: Attagene CIS-FACTORIAL HepG2 Assay for human Nuclear Factor Kappa B (NF-kB) (AID 2282991); conditions: HepG2 Attagene cis-factorial NF-kB reporter mRNA; actives raise or lower the signal
Outline: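 After 24 h compound incubation, transfected HepG2 cells yield total RNA; reporter cDNA is PCR-amplified, end-labelled with 6-FAM, HpaI-digested and analysed on a genetic analyser. Endogenous factor activity, DMSO-referenced bidirectional fit.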

[15] = target: Cellular tumor antigen p53 (Homo sapiens) (UniProt P04637); experiment: ATG_p53_CIS: Attagene CIS-FACTORIAL HepG2 Assay for human p53 Transcription Factor (AID 2282994); conditions: HepG2 p53 cis-element reporter, Attagene mRNA; actives raise or lower the signal
Sequence of Cellular tumor antigen p53 (Homo sapiens) (P04637 whole entry, looked up): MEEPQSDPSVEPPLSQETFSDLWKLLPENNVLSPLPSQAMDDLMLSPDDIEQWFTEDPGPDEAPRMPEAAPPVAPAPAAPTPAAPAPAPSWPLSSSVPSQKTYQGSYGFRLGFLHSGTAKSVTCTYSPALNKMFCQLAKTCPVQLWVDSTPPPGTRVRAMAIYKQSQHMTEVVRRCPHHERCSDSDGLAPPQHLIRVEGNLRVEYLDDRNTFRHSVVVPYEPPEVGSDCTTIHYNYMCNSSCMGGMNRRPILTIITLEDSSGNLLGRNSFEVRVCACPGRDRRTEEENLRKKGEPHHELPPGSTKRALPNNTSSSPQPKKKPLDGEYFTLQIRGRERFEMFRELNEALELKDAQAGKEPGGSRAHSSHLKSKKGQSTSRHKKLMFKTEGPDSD
Outline: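 HepG2, transient MRTU transfection (cis promoter elements, endogenous TFs); 24 h dosing; RNA isolation, RT-PCR, 6-FAM primer extension, HpaI digest, CE fluorescence; bidirectional fit vs DMSO.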

[16] = ATG_M_06_TRANS: Attagene TRANS-FACTORIAL HepG2 Assay for M06 Transcription Factor (Internal Marker) (AID 2282983; active = hit-call score of the fitted dose curve at least 0.9, where 1 is the maximum;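 note: reporter transcript level by RT-PCR then capillary electrophoresis fluorescence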); conditions: HepG2 Attagene TRANS M06 internal marker reporter
Outline: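 Cells: HepG2, transient multi-reporter transfection. Exposure: 24 h. Detection: RT-PCR, 6-FAM labelling, HpaI digestion (2 h, 37 °C), capillary electrophoresis. Baseline: DMSO.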

[17] = target: Oxysterols receptor LXR-alpha (Homo sapiens) (UniProt Q13133); experiment: ATG_LXRa_TRANS: Attagene TRANS-FACTORIAL HepG2 Assay for human Liver X Receptor alpha (LXRa) (AID 2282980; active = hit-call score of the fitted dose curve at least 0.9, where 1 is the maximum); conditions: HepG2 Attagene TRANS reporter, LXRa transactivation
Sequence of Oxysterols receptor LXR-alpha (Homo sapiens) (Q13133 whole entry, looked up, the tested form may be a part): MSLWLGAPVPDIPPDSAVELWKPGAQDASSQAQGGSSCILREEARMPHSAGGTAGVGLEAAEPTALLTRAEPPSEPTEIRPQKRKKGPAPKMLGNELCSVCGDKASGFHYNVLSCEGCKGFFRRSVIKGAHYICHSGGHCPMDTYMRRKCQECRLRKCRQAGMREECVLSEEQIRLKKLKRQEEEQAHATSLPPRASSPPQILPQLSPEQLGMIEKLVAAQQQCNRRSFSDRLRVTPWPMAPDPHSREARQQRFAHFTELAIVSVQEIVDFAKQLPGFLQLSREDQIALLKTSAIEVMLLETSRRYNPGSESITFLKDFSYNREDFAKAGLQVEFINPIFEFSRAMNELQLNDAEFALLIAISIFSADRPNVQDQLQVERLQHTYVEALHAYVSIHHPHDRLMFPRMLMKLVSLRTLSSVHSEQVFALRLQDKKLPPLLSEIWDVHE
Outline: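 Chemical-induced reporter mRNA measured by RT-PCR with fluorescent labelling and capillary electrophoresis after 24 h dosing of transiently transfected HepG2 cells expressing exogenous NR-Gal4 chimeras; increases scored against DMSO baseline.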

[18] = target: Bile acid receptor (Homo sapiens) (UniProt Q96RI1); experiment: ATG_FXR_TRANS: Attagene TRANS-FACTORIAL HepG2 Assay for Farnesoid X Receptor (FXR) (AID 2282979; active = hit-call score of the fitted dose curve at least 0.9, where 1 is the maximum;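 note: hits raise reporter mRNA above DMSO so AC50 marks FXR activation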); conditions: HepG2 Attagene TRANS FXR-GAL4 reporter transcription
Sequence of Bile acid receptor (Homo sapiens) (Q96RI1 whole entry, looked up, the tested form may be a part): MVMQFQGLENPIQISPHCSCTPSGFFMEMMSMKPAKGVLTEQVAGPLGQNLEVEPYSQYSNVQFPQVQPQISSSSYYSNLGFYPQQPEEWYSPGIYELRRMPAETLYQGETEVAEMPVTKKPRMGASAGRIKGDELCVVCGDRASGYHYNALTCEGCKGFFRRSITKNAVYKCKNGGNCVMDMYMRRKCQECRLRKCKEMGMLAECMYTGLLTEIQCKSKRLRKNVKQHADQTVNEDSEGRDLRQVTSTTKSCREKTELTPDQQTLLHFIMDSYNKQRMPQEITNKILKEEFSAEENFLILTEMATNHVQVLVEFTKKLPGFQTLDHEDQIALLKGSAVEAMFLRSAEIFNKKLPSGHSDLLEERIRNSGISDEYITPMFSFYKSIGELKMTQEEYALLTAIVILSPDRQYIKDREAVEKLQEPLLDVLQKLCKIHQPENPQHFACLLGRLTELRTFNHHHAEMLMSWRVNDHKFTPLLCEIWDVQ
Outline: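 Reporter transcripts from transfected HepG2 cells were measured 24 h after dosing, using RT-PCR with capillary electrophoresis of 6-FAM-labelled fragments. The read-out reflects activity of exogenous FXR-Gal4 chimera on GAL4-UAS units, with induction relative to DMSO.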

Measured: AC50

OC[C@H]1O[C@@H]2O[C@H]3[C@H](O)[C@@H](O)[C@@H](O[C@H]4[C@H](O)[C@@H](O)[C@@H](O[C@H]5[C@H](O)[C@@H](O)[C@@H](O[C@H]6[C@H](O)[C@@H](O)[C@@H](O[C@H]7[C@H](O)[C@@H](O)[C@@H](O[C@H]1[C@H](O)[C@H]2O)O[C@@H]7CO)O[C@@H]6CO)O[C@@H]5CO)O[C@@H]4CO)O[C@@H]3CO
inactive: [1] | [2] | [3] | [4] | [5] | [6] | [7] | [8] | [9] | [10]

NC(N)=O
not listed: [1] | [3] | [15] | [16] | [17] | [18]
inactive: all other assays above

CCCCCCCC/C=C\CCCCCCCC(=O)OC[C@@H](O)[C@H]1OC[C@H](O)[C@H]1O
not listed: [1] | [3] | [16] | [17] | [18]
inactive: all other assays above

CNC(C)=O
inactive: [16] | [2] | [4] | [5] | [6] | [7] | [8] | [9] | [10]

OCC(CO)(CO)CO
active: [6] 141 µM
inactive: [17] | [11] | [12] | [16] | [1] | [2] | [3] | [4] | [5] | [6] | [7] | [8] | [9] | [10]

CCCCOC(=O)c1ccccc1
not listed: [1] | [12] | [13] | [16] | [17] | [18]
inactive: all other assays above

CCCCCCOC(=O)CC(CC(=O)OCCCCCC)(OC(=O)CCC)C(=O)OCCCCCC
inactive: [12] | [2] | [4] | [5] | [14] | [6] | [7] | [8] | [9] | [10]

CCCCN1C(=O)[C@@H]([C@H](O)C2CCCCC2)NC(=O)C12CCN(Cc1ccc(Oc3ccc(C(=O)O)cc3)cc1)CC2
active: [14] 53.4 µM | [15] 93.5 µM | [9] 26.7 µM
inactive: [13] | [2] | [4] | [5] | [6] | [7] | [8] | [10]

CC1(C)C(=O)N(Cl)C(=O)N1Cl
not listed: [1] | [11] | [13] | [14] | [16] | [17] | [18]
inactive: all other assays above

Cn1c(=O)c2[nH]cnc2n(C)c1=O
not listed: [1] | [3] | [11] | [16] | [17]
inactive: all other assays above
